Experimental data from the supplement of paper PMC10849652.
Of roughly 7,900 targets only a part is listed; those with a hit were picked by preference. About 0.6% of all pairs of compound and target were hits. A number with no mark means an inactive call.

Tests used:
Experiment in all cases: log2 fold change, soluble protein after heating vs DMSO (PISA); higher = thermal stabilisation; K562 cells, 10 uM, 30 min; active = over 0.2 and 3.5 SD of the protein, either way, in both replicates (recomputed)
[1] = compound: NC(=O)Nc1cc(-c2cccc(F)c2)sc1C(=O)N[C@H]1CCCNC1
Outline: (§1)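 Thermal stability values are relative to control samples and come from duplicates. They are expressed as log2 fold changes. For measurement, K562 cells (2×10^6 cells/mL) received 10 μM compound for 30 min, and aliquots were heated for 3 min over 48°C-58°C, pooled, and extracted at 4°C in PBS with 0.5% NP-40. Soluble protein, the supernatant after 21,000xg for 90 min, was quantified by TMTpro 16plex LC-MS/MS with equalised channel sums.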

[2] = compound: NC(=O)c1cnc(N[C@@H]2CCCC[C@@H]2N)nc1Nc1cccc(-n2nccn2)c1
Outline: as §1

[3] = compound: NC1(c2ccc(-c3nc4ccn5c(=O)[nH]nc5c4cc3-c3ccccc3)cc2)CCC1
Outline: as §1

[4] = compound: NCC(=O)Nc1ccc(-n2nc(C(F)(F)F)cc2-c2ccc3c(ccc4ccccc43)c2)cc1
Outline: as §1

entinostat = compound: Nc1ccccc1NC(=O)c1ccc(CNC(=O)OCc2cccnc2)cc1 [entinostat]
Outline: as §1

vorinostat = compound: O=C(CCCCCCC(=O)Nc1ccccc1)NO [vorinostat]
Outline: as §1

citarinostat = compound: O=C(CCCCCCNC(=O)c1cnc(N(c2ccccc2)c2ccccc2Cl)nc1)NO [citarinostat]
Outline: as §1

silmitasertib = compound: O=C(O)c1ccc2c(c1)nc(Nc1cccc(Cl)c1)c1ccncc12 [silmitasertib]
Outline: as §1

[5] = compound: O=C1NC(=O)C(c2cnc3ccccn23)=C1c1cn2c3c(cc(F)cc13)CN(C(=O)N1CCCCC1)CC2
Outline: as §1

[6] = compound: c1cc(OCCN2CCCCC2)cc(-c2n[nH]c3ccc(-c4nnc[nH]4)cc23)c1
Outline: as §1

entospletinib = compound: c1cn2cc(-c3ccc4cn[nH]c4c3)nc(Nc3ccc(N4CCOCC4)cc3)c2n1 [entospletinib]
Outline: as §1

UniProt Q2TAA5, sequence (Q2TAA5 whole entry, looked up): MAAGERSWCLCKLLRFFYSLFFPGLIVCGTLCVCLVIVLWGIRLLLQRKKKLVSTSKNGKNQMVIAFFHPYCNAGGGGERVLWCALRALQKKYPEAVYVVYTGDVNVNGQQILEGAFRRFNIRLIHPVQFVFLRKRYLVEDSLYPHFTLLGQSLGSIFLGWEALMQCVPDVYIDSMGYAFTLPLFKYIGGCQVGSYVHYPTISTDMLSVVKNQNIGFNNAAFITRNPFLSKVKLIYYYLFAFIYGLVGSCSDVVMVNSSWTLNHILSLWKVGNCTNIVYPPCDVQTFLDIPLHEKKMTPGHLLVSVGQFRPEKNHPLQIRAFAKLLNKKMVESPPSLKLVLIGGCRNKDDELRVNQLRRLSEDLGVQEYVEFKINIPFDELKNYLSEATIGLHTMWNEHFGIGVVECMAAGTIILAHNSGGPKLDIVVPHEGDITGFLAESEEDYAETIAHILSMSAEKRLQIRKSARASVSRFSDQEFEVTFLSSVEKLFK
UniProt P10398, sequence (P10398 whole entry, looked up): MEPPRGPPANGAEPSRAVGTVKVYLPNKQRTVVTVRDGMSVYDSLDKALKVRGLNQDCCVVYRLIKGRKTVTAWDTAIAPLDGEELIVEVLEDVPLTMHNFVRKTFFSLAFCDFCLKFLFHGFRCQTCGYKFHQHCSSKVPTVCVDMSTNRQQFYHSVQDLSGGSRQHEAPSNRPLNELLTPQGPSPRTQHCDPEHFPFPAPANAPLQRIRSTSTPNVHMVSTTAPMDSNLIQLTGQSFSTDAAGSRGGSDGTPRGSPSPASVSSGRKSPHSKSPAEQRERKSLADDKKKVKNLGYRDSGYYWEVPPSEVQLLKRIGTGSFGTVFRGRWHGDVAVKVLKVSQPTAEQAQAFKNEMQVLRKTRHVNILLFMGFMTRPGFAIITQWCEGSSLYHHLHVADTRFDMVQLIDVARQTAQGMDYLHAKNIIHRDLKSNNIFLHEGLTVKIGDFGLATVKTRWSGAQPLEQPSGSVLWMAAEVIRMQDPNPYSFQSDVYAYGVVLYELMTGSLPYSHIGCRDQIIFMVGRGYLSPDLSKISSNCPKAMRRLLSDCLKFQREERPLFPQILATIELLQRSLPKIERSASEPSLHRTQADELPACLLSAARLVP
UniProt O14727, sequence (O14727 whole entry, looked up): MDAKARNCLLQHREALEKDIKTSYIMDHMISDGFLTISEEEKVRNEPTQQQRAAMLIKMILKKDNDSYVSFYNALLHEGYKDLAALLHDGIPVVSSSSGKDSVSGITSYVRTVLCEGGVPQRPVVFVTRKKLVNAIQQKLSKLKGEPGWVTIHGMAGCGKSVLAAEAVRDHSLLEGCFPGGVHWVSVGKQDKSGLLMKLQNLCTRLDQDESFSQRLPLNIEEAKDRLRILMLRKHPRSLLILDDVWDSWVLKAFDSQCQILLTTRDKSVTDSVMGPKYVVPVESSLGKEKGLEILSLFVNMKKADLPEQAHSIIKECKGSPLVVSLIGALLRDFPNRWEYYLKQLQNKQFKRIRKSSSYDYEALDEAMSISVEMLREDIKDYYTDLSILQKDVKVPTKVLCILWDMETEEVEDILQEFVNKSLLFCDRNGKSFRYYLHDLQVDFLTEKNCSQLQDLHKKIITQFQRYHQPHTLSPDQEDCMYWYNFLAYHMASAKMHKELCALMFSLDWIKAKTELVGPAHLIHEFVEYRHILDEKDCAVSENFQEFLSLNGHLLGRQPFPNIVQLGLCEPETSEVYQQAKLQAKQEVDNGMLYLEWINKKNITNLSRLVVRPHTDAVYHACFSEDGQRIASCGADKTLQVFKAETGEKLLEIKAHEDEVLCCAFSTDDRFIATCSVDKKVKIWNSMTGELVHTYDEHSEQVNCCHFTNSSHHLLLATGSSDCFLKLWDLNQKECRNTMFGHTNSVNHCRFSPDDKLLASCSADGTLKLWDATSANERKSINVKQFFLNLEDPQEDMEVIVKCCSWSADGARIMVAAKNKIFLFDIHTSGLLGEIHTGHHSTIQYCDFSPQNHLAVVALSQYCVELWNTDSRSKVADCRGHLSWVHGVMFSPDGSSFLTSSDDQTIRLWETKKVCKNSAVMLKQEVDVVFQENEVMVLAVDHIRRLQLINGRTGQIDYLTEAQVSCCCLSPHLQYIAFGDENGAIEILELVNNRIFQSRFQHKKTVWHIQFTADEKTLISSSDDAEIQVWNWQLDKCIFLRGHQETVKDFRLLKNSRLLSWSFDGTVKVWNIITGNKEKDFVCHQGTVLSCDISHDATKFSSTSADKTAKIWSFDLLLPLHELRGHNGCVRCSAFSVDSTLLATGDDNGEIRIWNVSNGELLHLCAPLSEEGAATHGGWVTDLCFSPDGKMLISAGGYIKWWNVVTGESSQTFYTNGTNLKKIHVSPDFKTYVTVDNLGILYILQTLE
UniProt P30043, sequence (P30043 whole entry, looked up): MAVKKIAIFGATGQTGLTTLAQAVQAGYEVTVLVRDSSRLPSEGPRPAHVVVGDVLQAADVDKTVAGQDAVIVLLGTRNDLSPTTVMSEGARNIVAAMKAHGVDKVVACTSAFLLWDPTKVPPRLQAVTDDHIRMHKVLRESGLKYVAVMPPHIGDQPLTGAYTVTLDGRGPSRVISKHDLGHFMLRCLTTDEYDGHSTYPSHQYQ
UniProt Q9H7F0, sequence (Q9H7F0 whole entry, looked up): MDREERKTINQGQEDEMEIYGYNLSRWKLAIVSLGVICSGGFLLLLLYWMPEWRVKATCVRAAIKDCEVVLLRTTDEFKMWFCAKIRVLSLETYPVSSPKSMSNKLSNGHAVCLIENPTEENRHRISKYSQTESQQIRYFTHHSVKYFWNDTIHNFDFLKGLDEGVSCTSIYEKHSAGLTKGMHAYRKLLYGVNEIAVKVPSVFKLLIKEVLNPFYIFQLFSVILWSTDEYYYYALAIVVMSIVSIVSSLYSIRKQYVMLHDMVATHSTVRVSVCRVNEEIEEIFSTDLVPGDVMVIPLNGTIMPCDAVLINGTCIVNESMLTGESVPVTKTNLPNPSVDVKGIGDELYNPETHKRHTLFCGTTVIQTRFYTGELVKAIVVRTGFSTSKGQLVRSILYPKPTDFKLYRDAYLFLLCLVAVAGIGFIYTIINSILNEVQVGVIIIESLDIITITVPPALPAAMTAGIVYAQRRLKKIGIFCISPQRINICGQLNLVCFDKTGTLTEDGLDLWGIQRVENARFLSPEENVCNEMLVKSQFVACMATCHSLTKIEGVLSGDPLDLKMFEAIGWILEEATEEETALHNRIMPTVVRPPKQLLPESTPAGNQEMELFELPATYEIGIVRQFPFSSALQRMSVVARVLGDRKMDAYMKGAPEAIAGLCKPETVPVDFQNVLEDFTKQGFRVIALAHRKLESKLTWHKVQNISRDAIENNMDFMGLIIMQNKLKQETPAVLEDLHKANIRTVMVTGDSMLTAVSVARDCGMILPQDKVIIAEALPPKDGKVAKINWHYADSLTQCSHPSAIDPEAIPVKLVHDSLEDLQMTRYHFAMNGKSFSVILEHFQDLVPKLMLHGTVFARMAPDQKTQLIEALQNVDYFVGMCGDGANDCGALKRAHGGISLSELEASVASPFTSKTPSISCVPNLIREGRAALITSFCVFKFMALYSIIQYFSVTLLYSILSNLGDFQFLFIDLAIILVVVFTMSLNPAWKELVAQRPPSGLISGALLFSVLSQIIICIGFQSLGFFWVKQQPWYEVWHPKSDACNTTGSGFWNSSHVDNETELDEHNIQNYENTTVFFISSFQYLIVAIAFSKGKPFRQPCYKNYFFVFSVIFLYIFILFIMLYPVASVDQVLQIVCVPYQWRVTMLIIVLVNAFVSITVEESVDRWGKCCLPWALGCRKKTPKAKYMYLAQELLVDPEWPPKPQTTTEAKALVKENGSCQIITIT
UniProt Q6P6C2, sequence (Q6P6C2 whole entry, looked up): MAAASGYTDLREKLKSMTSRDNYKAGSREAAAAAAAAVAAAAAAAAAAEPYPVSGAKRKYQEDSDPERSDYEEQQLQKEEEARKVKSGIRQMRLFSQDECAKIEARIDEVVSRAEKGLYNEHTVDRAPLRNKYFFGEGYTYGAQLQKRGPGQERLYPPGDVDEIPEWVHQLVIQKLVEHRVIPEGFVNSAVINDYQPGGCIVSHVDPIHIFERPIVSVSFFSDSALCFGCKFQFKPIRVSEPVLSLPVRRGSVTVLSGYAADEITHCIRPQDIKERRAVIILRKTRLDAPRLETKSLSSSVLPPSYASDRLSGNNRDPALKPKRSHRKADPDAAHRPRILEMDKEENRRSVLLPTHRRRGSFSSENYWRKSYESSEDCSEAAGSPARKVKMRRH
UniProt Q16186, sequence (Q16186 whole entry, looked up): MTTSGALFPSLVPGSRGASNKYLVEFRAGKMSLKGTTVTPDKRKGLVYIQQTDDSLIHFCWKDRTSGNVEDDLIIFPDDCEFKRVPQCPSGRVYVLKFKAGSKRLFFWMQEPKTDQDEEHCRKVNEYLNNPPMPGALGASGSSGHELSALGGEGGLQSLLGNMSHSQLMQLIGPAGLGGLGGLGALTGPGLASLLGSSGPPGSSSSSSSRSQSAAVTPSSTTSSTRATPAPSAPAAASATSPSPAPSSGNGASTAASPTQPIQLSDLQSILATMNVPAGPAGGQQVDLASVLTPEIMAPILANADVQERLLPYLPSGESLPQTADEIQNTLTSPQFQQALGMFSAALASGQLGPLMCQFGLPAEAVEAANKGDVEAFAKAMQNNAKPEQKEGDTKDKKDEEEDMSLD
UniProt P54709, sequence (P54709 whole entry, looked up): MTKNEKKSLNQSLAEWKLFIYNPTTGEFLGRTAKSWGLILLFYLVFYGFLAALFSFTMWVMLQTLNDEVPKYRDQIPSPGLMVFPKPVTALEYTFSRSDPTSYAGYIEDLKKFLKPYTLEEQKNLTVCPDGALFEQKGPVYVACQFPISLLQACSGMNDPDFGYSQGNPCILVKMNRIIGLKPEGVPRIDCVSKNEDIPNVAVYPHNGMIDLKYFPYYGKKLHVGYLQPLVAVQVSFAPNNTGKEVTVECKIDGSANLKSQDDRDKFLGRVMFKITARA
UniProt O00244, sequence (O00244 whole entry, looked up): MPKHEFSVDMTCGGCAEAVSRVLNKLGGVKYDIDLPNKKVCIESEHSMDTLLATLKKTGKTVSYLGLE

| Target | log2 fold change [1] | log2 fold change [2] | log2 fold change [3] | log2 fold change [4] | log2 fold change (entinostat) | log2 fold change (vorinostat) | log2 fold change (citarinostat) | log2 fold change (silmitasertib) | log2 fold change [5] | log2 fold change [6] | log2 fold change (entospletinib) |
| --- | --- | --- | --- | --- | --- | --- | --- | --- | --- | --- | --- |
| BCL9L (UniProt Q86UU0) | 0.037 | -0.009 | 0.03 | 0.021 | -0.002 | 0.012 | 0.017 | -0.038 | -0.045 | 0.241 (active) | -0.027 |
| ATOX1 (UniProt O00244) | 0.175 | 0.273 | -0.032 | 0.03 | 0.081 | -0.018 | 0.091 | -0.105 | -0.081 | -0.004 | -0.005 |
| ATP1A1 (UniProt P05023) | -0.055 | 0.093 | 0.116 | 0.07 | -0.04 | 0.03 | -0.003 | -0.062 | -0.077 | 0.003 | 0.002 |
| ACIN1 (UniProt Q9UKV3) | -0.013 | -0.038 | 0.003 | -0.062 | -0.024 | 0.035 | 0.035 | -0.124 | 0.013 | -0.084 | -0.008 |
| BCAP29 isoform 2 (UniProt Q9UHQ4) | 0.001 | 0.049 | 0.034 | -0.094 | -0.014 | -0.064 | -0.015 | 0.031 | -0.043 | -0.036 | -0.005 |
| ABITRAM (UniProt Q9NX38) | -0.018 | -0.12 | -0.194 | 0.008 | 0.008 | -0.089 | 0.046 | 0.094 | -0.015 | -0.006 | -0.052 |
| ALDH9A1 (UniProt P49189) | 0.079 | 0.051 | -0.024 | 0 | -0.014 | -0.209 | -0.014 | -0.033 | 0.025 | 0.055 | 0.066 |
| APAF1 (UniProt O14727) | 0.016 | 0.033 | -0.116 | -0.104 | 0.031 | 0.048 | 0.093 | -0.116 | -0.062 | -0.016 | -0.099 |
| AP2A2 isoform 2 (UniProt O94973) | -0.155 | 0.052 | -0.003 | -0.013 | 0.002 | 0.034 | -0.023 | -0.016 | -0.113 | -0.156 | 0.059 |
| ATIC (UniProt P31939) | -0.023 | 0.001 | 0.03 | -0.009 | -0.019 | -0.026 | 0.01 | -0.059 | -0.066 | 0.013 | 0.045 |
| AGO1 (UniProt Q9UL18) | 0.108 | 0.011 | 0.049 | 0.073 | -0.012 | -0.05 | 0.439 (active) | 0.12 | -0.067 | -0.413 | -0.2 |
| ALG11 (UniProt Q2TAA5) | -0.052 | 0.032 | -0.093 | -0.019 | 0.01 | -0.038 | 0.039 | 0.008 | -0.002 | -0.08 | -0.005 |
| ADRM1 (UniProt Q16186) | -0.009 | -0.045 | -0.058 | 0.006 | -0.012 | 0.038 | 0.067 | 0 | 0.064 | -0.052 | -0.079 |
| ATP1B3 (UniProt P54709) | -0.065 | -0.011 | 0.066 | 0.004 | -0.041 | -0.007 | 0.037 | 0.002 | -0.057 | -0.088 | -0.031 |
| AIP (UniProt O00170) | -0.004 | 0.011 | -0.128 | 0.018 | 0.084 | 0.076 | 0.105 | 0.038 | 0.031 | 0.036 | -0.031 |
| ATRN (UniProt O75882) | -0.007 | -0.023 | -0.073 | -0.031 | -0.016 | -0.006 | -0.004 | 0.006 | -0.538 (active) | -0.092 | 0.02 |
| ARHGAP1 (UniProt Q07960) | -0.068 | -0.048 | -0.003 | -0.051 | 0.016 | 0.012 | 0.009 | 0.014 | -0.024 | -0.093 | 0.011 |
| ACO2 (UniProt Q99798) | 0.017 | -0.04 | -0.142 | -0.012 | 0.039 | 0.023 | 0.057 | 0.001 | -0.058 | -0.042 | -0.008 |
| BLVRB (UniProt P30043) | 0.069 | 0.006 | -0.116 | 0.018 | 0.058 | 0 | 0.058 | 0.01 | 0.021 | -0.035 | 0.069 |
| ARAF (UniProt P10398) | -0.059 | 0.196 | -0.119 | 0.011 | 0.062 | 0.055 | 0.098 | 0.048 | 0.017 | -0.096 | -0.003 |
| ATP6AP1 (UniProt Q15904) | -0.033 | -0.208 | -0.149 | -0.04 | 0.025 | 0.063 | 0.035 | 0.043 | -0.005 | -0.087 | -0.012 |
| ATP13A3 (UniProt Q9H7F0) | -0.072 | 0.027 | -0.082 | 0.039 | 0.026 | -0.026 | -0.033 | 0.048 | 0.02 | -0.099 | 0.042 |
| ALKBH5 (UniProt Q6P6C2) | 0.031 | -0.021 | 0.102 | 0.052 | -0.076 | 0.18 | 0.109 | 0.033 | 0.076 | 0.042 | -0.03 |
| BMP2K (UniProt Q9NSY1) | 0.297 | 0.076 | 0.035 | -0.007 | -0.037 | -0.078 | -0.053 | 0.031 | 0.291 | 0.241 | 0.157 |
| ATAD3B (UniProt Q5T9A4) | 0.017 | -0.029 | -0.089 | -0.088 | 0.013 | 0.108 | -0.016 | 0.005 | 0.248 | -0.104 | 0.058 |
| BCCIP (UniProt Q9P287) | 0.023 | -0.008 | -0.006 | -0.04 | -0.052 | 0.045 | 0.022 | 0.049 | -0.012 | -0.079 | -0.036 |
| B4GALNT1 (UniProt Q00973) | -0.001 | -0.062 | -0.093 | 0.092 | 0.02 | 0.003 | 0.538 (active) | 0.062 | -0.095 | 0.064 | 0.074 |
